Cruzain inh Det: qHTS Assay for Promiscuous and Specific Inhibitors of Cruzain (with detergent); Potency, µM, most hits filed as inhibitors; Cruzipain (Trypanosoma cruzi), P25779; actives 0.43% (n = 200,000); purified cruzain, Z-FR-AMC fluorescence, 0.01% Triton; note: nearly all actives have a fitted effect of over 40% in size
Target sequence (P25779 123-467 limits assumed): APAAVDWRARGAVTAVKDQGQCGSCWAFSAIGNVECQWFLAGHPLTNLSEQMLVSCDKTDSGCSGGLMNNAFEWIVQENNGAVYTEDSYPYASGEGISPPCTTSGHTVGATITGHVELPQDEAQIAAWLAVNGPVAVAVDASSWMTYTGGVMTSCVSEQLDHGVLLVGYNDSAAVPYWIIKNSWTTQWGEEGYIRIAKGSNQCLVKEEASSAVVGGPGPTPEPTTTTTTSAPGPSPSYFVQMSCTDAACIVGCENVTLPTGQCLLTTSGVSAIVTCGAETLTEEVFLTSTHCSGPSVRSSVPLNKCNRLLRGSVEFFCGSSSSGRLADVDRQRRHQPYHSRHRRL
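15 min RT preincubation of 1.5 nM cruzain with compound, then 2 uM Z-FR-AMC added; kinetic AMC fluorescence, 60 s delta. Triton X-100 0.01%, pH 5.5.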
Cruzain inh noDet: qHTS Assay for Promiscuous and Specific Inhibitors of Cruzain (without detergent). Cruzipain (Trypanosoma cruzi), P25779. purified cruzain, Z-FR-AMC fluorescence, no detergent. Potency, µM, hits mostly inhibitors. actives 2.3% (n = 200,000). AID 1476, 2009; note: nearly all actives have a fitted effect of over 40% in size
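Detergent-free condition (0.00005% Triton X-100) in acetate buffer pH 5.5 with DTT. 1.5 nM enzyme and compound were pre-mixed 15 min, then 2 uM Z-FR-AMC substrate added; reaction progress from fluorescence change between first and third reads (60 s).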
Hits are given with their value; . = inactive; ? = inconclusive. Shown are actives, neighbours in structure and some others; about 2.6% of the full set was active somewhere. Calls come from the whole dose curve; as a rule, active = well fitted curve in the direction sought with a large enough effect; inconclusive = small, poorly fitted or top-dose-only effect, or another doubt; inactive = no such curve, though single readings can be large; an effect the other way counts as inactive or inconclusive.

SMILES | Cruzain inh Det | Cruzain inh noDet
O=C(Nc1nnc(CCS(=O)(=O)c2ccc3ccccc3c2)s1)c1cccs1 | . | ?
Oc1c(C=C2N=c3ccccc3=N2)sc(=S)n1-c1ccc(F)cc1 | . | 20µM
C/C(=C\CNc1ncnc2c1ncn2[C@@H]1O[C@H](CO)[C@@H](O)[C@H]1O)CO | . | .
CCCCSCCCNC(=O)c1cn(C)c2ccc(S(=O)(=O)N3CCCCCC3)cc2c1=O | . | .
CC(C)=C[C@H]1[C@@H](COC(=O)c2ccccc2Cl)C1(C)C | . | .
Cc1ccc(-c2cc(C(=O)Nc3ccc4c(c3)OCCO4)c3ccccc3n2)cc1 | . | 10µM
O=C(Nc1nnc(C2CC2)s1)c1cc2c(s1)CCCCCC2 | . | 6.31µM
CC(C)(C)c1ccc(C(=O)Nc2ccc(C=C(C#N)C#N)cc2)cc1 | . | 32µM
CCOc1cc(C(=O)O)cc(Cl)c1OCC#N | . | .
CCCc1nn2c(=O)cc(COc3ccc(/C=C(\C#N)C(=O)Nc4ccc(F)cc4)cc3)nc2s1 | . | .
CS(=O)(=O)N1CCN(c2ccc(NC(=O)CSc3ccc(Cl)cc3)cc2)CC1 | . | 4µM
COc1ccc(-c2nnc(-c3cc4ccccc4oc3=O)o2)cc1 | . | 16µM
CCCOc1ccc(C(=O)Nc2ccc3oc(-c4ccc(N(C)C)cc4)nc3c2)cc1 | . | .
COc1ccc(CNC(=O)CCCN2C(=O)CCn3nc(-c4cn(C)c5ccccc45)cc32)cc1 | . | .
Cc1cc(-c2ccccc2)nc2cc(C(=O)Nc3ccc(Cl)c(Cl)c3)nn12 | . | .
Cc1c(/C=C(\C#N)C(=O)Nc2cccc(Cl)c2)c2ccccc2n1Cc1ccccc1Cl | . | 1.6µM
COc1ccccc1CNC(=O)c1cc2cccc3c2n1CCS3 | . | 25µM
O=c1c(-c2ccc(Cl)cc2)nc2cnc(N3CCOCC3)nc2n1C[C@H]1CCCO1 | . | .
CCOc1ccc(NC(=O)c2oc3ccccc3c2NC(=O)c2cc(C)cc(C)c2)cc1 | . | .
C#CCOCCOCCOCCNc1nc(N2CCN(C(=O)Cn3cc(CCCN=C(N)N)nn3)CC2)nc(N2CCN(C(=O)[C@H](C(C)C)n3cc(CCO)nn3)CC2)n1 | . | .
CC(C)(N)CO[C@H]1C[C@H]2CC[C@@]1(C)C2(C)C | . | .
Cc1ccc(Nc2ncc(C(=O)N3CCN(c4ccc(F)cc4)CC3)c3ccccc23)cc1Cl | . | ?
O=c1c(-c2cc(F)cc(F)c2)nc2cncnc2n1Cc1ccccc1Cl | . | 25µM
COC(=O)c1ccc(C2c3c(-c4ccc(Br)cc4)n[nH]c3C(=O)N2c2ccc(Cl)cc2)cc1 (configuration not stated) | . | 16µM
Cc1ccccc1OCC(=O)Nc1ccc2nc(SCC(=O)N3CCCC3)sc2c1 | . | .
SMILES | Cruzain inh Det | Cruzain inh noDet
COc1ccccc1CNC(=O)Cn1ncc2c(C)n(Cc3ccccc3Cl)c(C)c2c1=O | . | .
CCOc1ccc(-c2cc(NC(=O)Nc3cccc(C(C)=O)c3)c(C(=O)OC)s2)cc1 | . | .
CCOC(=O)Oc1ccc2c(=O)c(Oc3cccc(C)c3)coc2c1 | . | .
COc1ccc(CNC(=O)C(=O)NCC(c2cccs2)S(=O)(=O)c2cccs2)cc1 (configuration not stated) | . | .
Cc1cc(Cl)c(OCCCN(C)C)c(Br)c1 | . | 5µM
COc1ccccc1NC(=O)C1=C(C)NC(SCC(=O)c2ccc(C)cc2)=C(C#N)C1c1ccco1 (configuration not stated) | . | 13µM
C[N+](C)(C)CC(=O)N/N=C\c1c(O)ccc2ccccc12 | . | .
Cc1cccc(N2CCN(CCCNC(=O)c3sc4ncccc4c3-n3cccc3)CC2C)c1 (configuration not stated) | . | .
COc1ccc(CCNc2ccncn2)cc1OC | . | .
COC(=O)c1c(NC(=O)COC(=O)c2ccc(C)s2)sc2c1CCCCC2 | . | .
O=C(/C(=C(\[O-])c1ccccc1)[n+]1ccc2ccccc2c1)c1ccc(Cl)cc1 | . | 25.1µM
Cc1cccc(N2C(=O)CCSC23C(=O)N(Cc2ccc(F)cc2)c2ccccc23)c1 (configuration not stated) | . | .
O=C(Nc1ccc(Oc2ccccc2)cc1)C1CCN(S(=O)(=O)c2ccccc2)CC1 | . | .
Cc1ccc(OCC(=O)Nc2ccc(-c3nc4ccc(C)cc4o3)cc2)cc1 | . | 25µM
O=C(Cc1ccccc1)Nc1nnc(-c2cccs2)s1 | . | 25.1µM
CC1=C(C(=O)Nc2ccccc2)C(c2ccco2)C(C#N)=C(SCc2ccccc2)N1 (configuration not stated) | . | 20µM
CN(C)c1ccc(/C=C/c2nc(-c3ccccc3O)n(-c3ccccc3)n2)cc1 | . | .
COc1ccc(N2C(=O)CC(Sc3ncn[nH]3)C2=O)c(OC)c1 (configuration not stated) | . | ?
Oc1ccc(Br)cc1-c1cc(-c2ccccc2F)[nH]n1 | . | 20µM
COc1ccc(N=Nc2nc(-c3ccccc3)c(-c3ccccc3)[nH]2)cc1 | . | 25µM
NCC(=O)N[C@H](CO)C(=O)O | . | .
COC(=O)C1(C(=O)OC)CC2=C[C@H](CC2=O)Cc2ccccc2[C@@H]1C[N+](=O)[O-] | . | .
CCCS(=O)(=O)c1nc(S(=O)(=O)c2ccc(C)cc2)c(NCc2ccccc2)s1 | . | .
CSc1ccc(CNC(=O)Cn2nc(N3CCN(c4ccccc4)CC3)ccc2=O)cc1 | . | ?
COc1ccccc1C(=O)NCCc1nc2ccccc2[nH]1 | 16µM | 5µM
SMILES | Cruzain inh Det | Cruzain inh noDet
COc1ccccc1-c1noc(-c2ccc(NC3CCCC3)c([N+](=O)[O-])c2)n1 | . | ?
Cc1ccc(-c2nc(C)c(CCNC(=O)C(=O)Nc3cc(C)ccc3C)s2)cc1 | . | .
Cc1cc(C)cc(OCC(=O)N2CCC(c3nc4ccccc4o3)CC2)c1 | . | .
O=C(NC1=NCCS1)C12CC3CC(C1)CC(C(=O)NC1=NCCS1)(C3)C2 | . | .
C/C=C\C(=O)N(CC)c1ccccc1C | . | ?
CCC(C(=O)Nc1cc(OC)ccc1OC)n1nc(-c2ccccc2)c2c(c1=O)CCCC2 (configuration not stated) | . | .
O=C(NCCc1nc2ccccc2n1Cc1ccc(Cl)cc1Cl)c1ccco1 | . | .
CCOc1cc(C(=O)NCc2ccc3c(c2)CCN3C(=O)CC)cc(OCC)c1OCC | . | ?
CCCC(=O)C1=C(c2ccc(C)cc2)N(C(=O)CCC)n2cnnc2S1 | . | .
O=C(OCc1nc2ccccc2s1)c1cccs1 | . | .
O=C(Nc1nc2c(F)cccc2s1)c1ccc(S(=O)(=O)N2CCCc3ccccc32)cc1 | . | .
Cc1nc(N)sc1-c1csc(Nc2ccccn2)n1 | ? | 12.6µM
O=C(NCc1ccc(Cl)cc1)c1cc2ccccc2o1 | . | .
COc1ccc(C(=O)Oc2cccc(/C=N/NC(N)=S)c2)cc1 | ? | 16µM
COc1ccc(NC(=O)Cn2c(=O)n(-c3cccc(C)c3)c(=O)c3c2c2cc(C)ccc2n3C)cc1Cl | . | .
O=C(Cc1ccccc1)Nc1ccc(N2CCCC2)cc1 | ? | 13µM

Source: PubChem BioAssay (National Center for Advancing Translational Sciences (NCATS))
